Screening results from PubChem BioAssay.
Many of the other results were omitted from the sample, so hits are more common in it than they were.
BAP1 block: blocks human BAP1 ubiquitin-AMC hydrolysis | recombinant BAP1, Ub-AMC hydrolysis fluorescence kinetic; hits give low values | calls only at 20 µM | actives 0.48% (n = 72,000) | AID 436;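 active = activity remaining at or below 50% of control, provided the compound also passes the data quality filters; inactive = the rest, including low values that fail the filters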;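 also: 100% = DMSO wells rate and 0% = substrate alone blank rate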
hDAT+cocaine: human DAT dopamine uptake with cocaine, either direction; LLC-PK1 hDAT cells, [14C]-dopamine uptake with cocaine IC80; actives deviate in either direction; actives 1.3% (n = 110,000); Q01959; B-score at 10 µM;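 active = Z score or B-score, a plate-position-corrected score, falls beyond the plate's 99.7% confidence bounds, in either direction; inactive = both scores lie inside the 99.7% bounds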;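 also: scored against the spread of the other compound wells on the same plate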
Target sequence (Q01959 whole entry, looked up): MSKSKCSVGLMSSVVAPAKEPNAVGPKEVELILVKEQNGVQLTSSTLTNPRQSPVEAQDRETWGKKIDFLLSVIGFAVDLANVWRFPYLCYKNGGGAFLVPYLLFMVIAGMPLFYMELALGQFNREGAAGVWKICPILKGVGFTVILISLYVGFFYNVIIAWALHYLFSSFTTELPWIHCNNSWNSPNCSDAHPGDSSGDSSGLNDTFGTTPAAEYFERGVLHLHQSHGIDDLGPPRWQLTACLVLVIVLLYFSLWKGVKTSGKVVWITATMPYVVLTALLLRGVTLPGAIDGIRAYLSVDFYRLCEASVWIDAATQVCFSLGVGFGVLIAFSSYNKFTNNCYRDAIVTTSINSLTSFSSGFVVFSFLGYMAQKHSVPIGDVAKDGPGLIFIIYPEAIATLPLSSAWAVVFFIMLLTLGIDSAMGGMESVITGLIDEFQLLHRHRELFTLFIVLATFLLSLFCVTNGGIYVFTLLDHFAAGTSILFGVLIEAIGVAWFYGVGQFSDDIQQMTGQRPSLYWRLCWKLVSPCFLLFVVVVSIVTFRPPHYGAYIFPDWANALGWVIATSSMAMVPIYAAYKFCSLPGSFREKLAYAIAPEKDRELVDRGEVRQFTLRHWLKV
D1 allo mod: allosteric modulators of human D1 dopamine receptor; P21728; HEK293 D1, CRE-luciferase, dopamine EC30 potentiation; actives deviate in either direction; B-score at 10 µM; actives 5.9% (n = 58,000);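 active = luminescence count or its row- and column-corrected plate score outside the 99.7% band of the plate's sample wells, on either side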
* marks the source's active call; other numbers are inactive results; i = inactive; x = not tested or not shown; + = active, no number.

SMILES	BAP1 block	hDAT+cocaine	D1 allo mod
Cc1ccc(S(=O)(=O)Cc2ccc(C(=O)NCCCN3CCCC3=O)o2)cc1	i	0.312	-3.33*
Nc1nonc1C(=O)NCCNCc1cc(Br)ccc1OCc1ccccc1F	i	0.0982	-3.3*
COc1cccc(C(=O)Nc2ccc(C)cc2)c1	i	1.31	-4.49*
Cc1nn2c(C(F)(F)F)cc(-c3ccc(Cl)cc3)nc2c1C(=O)N1CCCCCC1	i	x	x
O=C(NNC(=O)C1CCCN(c2ncccn2)C1)c1ccc(F)cc1 (stereo not drawn)	x	0.126	x
Cc1ccc(C)n1C1CCS(=O)(=O)C1 (stereo not drawn)	i	-0.284	-4.56*
C/C(=N\OC(=O)c1ccc(Cl)cc1)c1nccs1	x	-2.76*	x
CCn1cc(C(=O)Nc2cccc(C(=O)OC)c2)c(=O)c2ccc(C)nc21	i	1.59	0.175
COc1ccc(-c2nnc(SCc3nc4ccccc4s3)n2C(C)C)cc1	x	3.86*	x
c1ccc2[nH]c(CCCCCCCCc3nc4ccccc4[nH]3)nc2c1	i	x	x
CCCOc1cccc(C2C3=C(CC(C)(C)CC3=O)Nc3ccccc3N2C(C)=O)c1 (stereo not drawn)	i	x	x
O=C(c1ccccc1)c1cncc(Br)c1	i	-8.1*	1.05
COc1cc(C2CC(=O)Nc3ccccc3S2)cc(OC)c1OC (stereo not drawn)	i	-1.43	-1.77
CCCn1c(C(O)c2ccc(C(C)C)cc2)nc2ccccc21 (stereo not drawn)	i	x	x
CCN(CC)c1ccc(CN2CCCCCC2)cc1	x	0.0079	x
COC(=O)C1=C[C@@H](C(=O)OC)[C@@H]2C3=C(C(=O)[C@]2(CC(C)C)NC(=O)c2ccccc2)[C@H](C)n2c(=O)n(-c4ccccc4)c(=O)n2[C@@H]3C1	x	-2.53*	x
Cc1ccc(C(=O)NNC(=O)C2CCCN(c3ncccn3)C2)cc1 (stereo not drawn)	x	6.56*	x
COCCNC(=O)CCCCCNS(=O)(=O)c1ccc(C)cc1	i	1.53	-0.867
CCN1C(=O)c2cccc3c(NC(=O)c4ccc(S(=O)(=O)N(C)c5ccccc5)cc4)ccc1c23	i	x	x
CCC(=O)c1ccc(OCC(=O)N2CCc3cc(OC)c(OC)cc3C2)cc1	i	-0.688	2.15
O=c1c2ccccc2nc(SCc2ccccc2)n1Cc1ccco1	i	0.159	1.19
CC(C)C(C)(O)C#CCN1CCOCC1 (stereo not drawn)	i	x	x
COc1cc(NC(=O)c2ccccc2)cc(OC)c1	i	1.99	-1.16
CCOCCOC(=O)C1=C(C)NC2=C(C(=O)CC(C)(C)C2)C1c1ccc(C)cc1 (stereo not drawn)	i	x	x
CC(=O)c1sc(NC(=O)C2COc3ccccc3O2)nc1C (stereo not drawn)	i	-0.496	-8.5*
SMILES	BAP1 block	hDAT+cocaine	D1 allo mod
Cc1cc(NCc2ccccc2)nc(-c2ccccc2O)n1	i	0.496	0.838
COc1ccc(N2CCN(CCCNC(=O)Nc3ccccc3)CC2)cc1	x	0.12	x
Cc1cccc(NC(=O)c2ccc(Cl)cc2)n1	i	x	x
CCN1C(=S)SC(=O)C1=C1C=C(C)N(CCOC)C(C)=C1	x	x	-3.96*
BrC12CC3CC(C1)CC(Br)(C3)C2	i	x	x
CCn1c(SCC(=O)N2CCCc3ccccc32)nc2cccnc21	i	0.227	-0.585
O=C(O)c1ccccc1C(=O)N1CCN(c2cccc(Cl)c2)CC1	i	-0.917	x
Cc1nc(-c2cc3cc(Cl)ccc3oc2=O)cc2c1c(=O)oc1ccc(Cl)cc12	i	x	x
CCOc1cc([N+](=O)[O-])cc(C=Nc2cccc(-c3nc4cc(C)ccc4o3)c2)c1O	i	x	x
N=c1c2c(ncn1CCN1CCOCC1)Oc1ccc3ccccc3c1C2c1ccccc1 (stereo not drawn)	x	0.0352	x
C[C@H](C(=O)C=[N+]=[N-])N1C(=O)c2ccccc2C1=O	i	-7.13*	-0.096
C=CCn1c(SCc2cc(=O)n3ccsc3n2)nc2scc(C3CC3)c2c1=O	x	2.31	9.78*
O=C1c2ccccc2C(=O)N1CSc1nnc2c3ccccc3n(CCc3ccccc3)c2n1	x	-0.504	x
COc1ccc(NC(=O)C=C(C)C)cc1Cl	i	-0.91	-3.79*
O=C(O)Cc1coc(-c2ccc(F)cc2)n1	i	-8.54*	-0.00287
O=C(c1cc(-c2ccc3c(c2)OCO3)on1)N1CCN(c2ccccc2)CC1	i	-2.42	0.973
NCCCc1nc2c(ccc3ccccc32)[nH]1	i	x	x
CCOC(=O)C(NC(C)=O)(Nc1ccc(S(=O)(=O)Nc2cc(C)on2)cc1)C(F)(F)F (stereo not drawn)	x	-0.615	x
O=C(NCCCN1CCOCC1)c1c(O)c2ccccc2[nH]c1=O	i	0.188	x
COCCCNC(=O)c1ccc(Br)cc1	i	x	x
COc1ccc(C2c3c(ncn(CCN4CCOCC4)c3=N)Oc3ccc4ccccc4c32)cc1 (stereo not drawn)	x	3.38*	x
O=C(Nc1nc(-c2ccccc2)c(-c2ccccc2)s1)c1ccc(S(=O)(=O)N2CCOCC2)cc1	i	x	x
C=C(C)c1cccc(C(C)(C)NC(=O)N2CCN(CC)CC2)c1	i	-0.79	-1.7
COc1cccc(C(=O)Nc2c(C)ccc3nsnc23)c1	i	x	x
Clc1ccc(Cn2nnc(-c3ccc(CN4CCOCC4)cc3)n2)cc1	i	1.21	0.604
SMILES	BAP1 block	hDAT+cocaine	D1 allo mod
Fc1cccc(Nc2nc3ccccc3n3nnnc23)c1	x	1.69	x
CC(C)Oc1ccc(C2CC(=O)NC3=C2C(=O)CCC3)cc1 (stereo not drawn)	i	-0.109	-5.39*
O=c1c2c(nc3cc(-c4ccc(F)cc4)[nH]n13)CCCC2	i	-0.569	-5.29*
CCN1CC2=C(OC(N)=C(C#N)C2c2cccs2)/C(=C/c2cccs2)C1 (stereo not drawn)	i	0.215	-2.7*
CC1CCN(C(=O)c2ccc3c(c2)OCCO3)CC1	i	6.72*	0.21
CCOC(=O)C1CN(S(=O)(=O)c2ccc(OC)cc2)c2cc(S(=O)(=O)CC)ccc2O1 (stereo not drawn)	x	-7.93*	x
COc1ccc(Nc2nc(N)nc(CN3CCC(Cc4ccccc4)CC3)n2)cc1	i	0.215	-3*
COCc1cc(C)nc(NCCO)c1C#N	x	-0.459	x
COC(=O)c1sc2ccccc2c1NC(=O)c1ccc(S(=O)(=O)N2CC(C)OC(C)C2)cc1 (stereo not drawn)	i	x	x
O=c1[nH]c2cc3c(cc2cc1CN(Cc1ccccc1)Cc1nnnn1Cc1ccco1)OCCO3	i	0.572	1.21
COc1ccc(C(=O)N2CCC(n3c(C)nc4cc(F)ccc43)CC2)cc1OC	i	2.82*	1.25
Cc1cccc(NC(=O)Nc2cccc(C#N)c2)n1	i	-0.225	2.05
COc1cc(OC)c(/C=C2/C(=O)Nc3ccccc32)c(OC)c1	i	x	x
CC1(C)c2[nH]c3ccccc3c2C[C@H]2C(=O)N(Cc3ccccc3)C(=O)N21	x	2.84*	x
Cc1cccc(NC(=O)c2cc(=O)c3ccccc3o2)c1C	i	x	x
Cc1ccc(NC(=O)CSc2nnc(Cc3cccn3C)n2-c2ccc(F)cc2)c(C)c1	i	-0.966	-0.465
O=C(Cn1nc(C(F)(F)F)c2c1CCCC2)Nc1ccc2c(c1)OCO2	i	-1.63*	-0.352
COc1ccccc1C(=O)Oc1cccc(N2C(=O)C3CCCCC3C2=O)c1 (stereo not drawn)	i	x	x
c1ccc(CN(CC2=NCCN2)c2ccccc2)cc1	i	-0.548	-0.0601
CCOC(=O)COc1cc(=O)n(CC)c2ccccc12	i	0.174	1.36
